Compound activity: PubChem, several laboratories
Rows were chosen to be rich in hits. Some 3.2% of all compounds tested hit in one or more screens of this group.
Rce1 inh – yeast Ras-converting enzyme inhibition | AID 2563 | Q03530 | actives 0.27% (n = 290,000) | yeast membranes, quenched prenylated peptide cleavage fluorescence | calls only;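 active = fall in fluorescence gain of 50% or more versus controls, with final raw signal at or below 3038400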;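 also: plate controls were neutral control wells for no effect and wells lacking membranes for full effect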
TMEM16A inh – mouse TMEM16A channel inhibition, primary screen; HEK293 TMEM16A/YFP iodide influx fluorescence, ionomycin; actives 1.2% (n = 310,000); normalized B-score (activity score, 25-100; higher = stronger inhibition) at 10 µM; Q8BHY3;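 active = ratio plate-corrected score three or more library SD toward inhibition, starting fluorescence score within five deviations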;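 also: score derived from kinetic fluorescence span divided by baseline fluorescence per well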
TMEM16A act – mouse TMEM16A channel activation, primary screen; B-score at 10 µM; Q8BHY3; actives 0.3% (n = 340,000); HEK293 TMEM16A/YFP-H148Q/I152L, iodide quench fluorescence; hits give low values; AID 623877;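 active = fluorescence-ratio B-score plate-corrected deviation score at least 3 library SD below zero, with starting fluorescence score within 5 deviations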;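 also: channel opened by trigger with iodide after compound preincubation; score built on the fluorescence ratio of max minus min over baseline; more negative score means more quench and so TMEM16A activation or potentiation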
CHT allo act – human CHT allosteric activation; Q9GZV3; CHT-expressing cells, membrane potential dye, choline EC20; hits give high values; LV-AA mutant CHT in HEK293 cells; B-score at 10 µM; actives 0.49% (n = 310,000);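 active = initial fluorescence not abnormally high and integrated response B-score, plate-corrected, over 3 SD above library mean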
CHT block – human CHT choline transport inhibition. AID 488975. actives 0.86% (n = 310,000). Q9GZV3. B-score at 10 µM. CHT-expressing cells, membrane potential dye, choline response; hits give low values;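 active = B-score over 3 SD under the library average, and starting fluorescence ratio not unusually high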;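 also: choline stimulus applied at its EC90 after an EC20 pre-addition; B-score computed on integrated fluorescence ratio after choline addition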
Kir21 block – blocks the mouse Kir2.1 inward-rectifier potassium channel; P35561; HEK293-Kir2.1, FluxOR thallium flux fluorescence; hits give low values; B-score at 10 µM; actives 0.85% (n = 310,000); AID 1672;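 active = fluorescence ratio B-score at or below minus 3 SD of library scores, with starting-brightness B-score within 2 SD, cut at about -4.2 in these data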;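 also: channel flux triggered by added potassium and thallium sulfate stimulus; B-score of peak minus minimum fluorescence over baseline after thallium stimulus; more negative B-score means stronger Kir2.1 block with less thallium influx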
TMEM16A reconf – re-confirmation of mouse TMEM16A chloride channel inhibitors. shares compounds with TMEM16A inh. HEK293 TMEM16A/YFP-H148Q, iodide quench fluorescence; ionomycin added to raise cell calcium. actives 39% (n = 2,300). inhibition, % at 10 µM;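 active = mean duplicate percent inhibition, scaled so buffer wells are 0 and the reference blocker 100, over three buffer SD above buffer mean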
TMEM16A Ca cntr – calcium mobilization counter-screen hit for TMEM16A inhibitor series; shares compounds with TMEM16A inh; TMEM16A/YFP HEK293, Fluo4 calcium mobilization; calcium response (% of ionomycin), % at 10 µM; actives 2% (n = 2,300);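 active = duplicate-averaged calcium signal over 20% of the ionomycin maximum, relative to buffer baseline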;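 also: each well's signal is peak minus trough fluorescence divided by its pre-addition baseline; 0% = buffer wells and 100% = ionomycin wells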
YFP-HEK293 quench – counter-screen for TMEM16A inhibitors: effect in parental YFP-HEK293 cells. shares compounds with TMEM16A inh. iodide YFP quench, ionomycin. YFP ratio F(max-min)/F0 at 10 µM. 2,300 tested, under 10 active. AID 652233;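 active = yellow fluorescent protein signal ratio exceeding the buffer control mean by over 5 SD of those controls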;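 also: ratio is mean of duplicate wells from kinetic YFP trace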
ClC-1 inh – rat ClC-1 inhibition, TMEM16A specificity screen | shares compounds with TMEM16A inh | CHO ClC-1-YFP, iodide influx fluorescence quench; iodide control reads 0, buffer control 100 | ratio percent, % at 10 µM | 2,300 tested, under 10 active | AID 652236;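 active = duplicate-mean ratio percent above the mean of iodide-only control wells, which defines zero, plus 5 of their SD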;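 also: higher percent means stronger block of ClC-1 iodide influx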
An asterisk follows results filed as active; i = inactive; . = not tested or not shown.

SMILES	Rce1 inh	TMEM16A inh	TMEM16A act	CHT allo act	CHT block	Kir21 block	TMEM16A reconf	TMEM16A Ca cntr	YFP-HEK293 quench	ClC-1 inh
O=C1N(Cc2ccccc2F)c2ccccc2C12OCCCO2	i	100*	i	i	i	0.15	i	i	-1.14	-9.0
O=C1ON=C(c2ccccc2)/C1=C/c1cccnc1	.	.	i	.	.	.	.	.	.	.
COc1ccc(-c2nc3cc(NC(=O)Cc4ccc(OC)c(OC)c4)ccc3o2)cc1	i	100*	i	i	i	0.07	i	i	-0.951	-7.5
Cc1cc(NC(=O)CSc2nccn2-c2cccc(Cl)c2)no1	i	i	i	i	i	-1.82	.	.	.	.
COc1ccc2c(c1)c(C(O)CN1CCN(Cc3ccc4c(c3)OCO4)CC1)c(C)n2C (configuration not stated)	i	i	i	i	i	-0.56	.	.	.	.
O=C(NCc1ccccc1)c1cc2nc(C3CC3)cc(C(F)(F)F)n2n1	i	100*	i	i	i	-1.83	i	i	-1.17	-14.0
N#Cc1ccc(OCC(=O)Nc2ccc(S(=O)(=O)N3CCOCC3)cc2)cc1	.	.	i	.	.	.	.	.	.	.
COc1ccccc1CN=Cc1[nH]c2ccc(Br)c(Cl)c2c1O	i	i	i	i	i	-2.7	16.0%*	i	-0.895	-7.5
O=C(c1cc(COc2cccc3cnccc23)on1)N1CCCC(CCCO)C1 (configuration not stated)	i	25*	i	i	i	2.33	40.5%*	i	-1.25	-19.0
CCOC(=O)c1c(C)n(C)c2ccc(OCC(O)CN3CCN(C)CC3)cc12 (configuration not stated)	i	i	i	i	i	0.54	.	.	.	.
CCN(CC)S(=O)(=O)c1ccc(C(=O)Nc2cc(C)cc(C)c2)cc1	i	i	i	i	i	-1.37	.	.	.	.
CC(C)(C)OC(=O)N[C@@H](Cc1ccccc1)[C@H](O)c1ccco1	i	i	i	i	i	0.12	.	.	.	.
CCN(CC)S(=O)(=O)c1ccc(-c2nnc(SCC(=O)Nc3cc(OC)cc(OC)c3)o2)cc1	i	100*	i	i	i	-0.93	i	i	-1.37	4.5
CCC1(C)Cc2c(sc3nc(NC)n(C)c(=O)c23)CO1 (configuration not stated)	i	25*	i	i	i	0.61	i	i	-0.903	-9.5
O=C(COc1cc2oc(=O)c3c(c2cc1Cl)CCCC3)NCC1CCC(C(=O)O)CC1 (configuration not stated)	i	i	i	i	i	0.57	.	.	.	.
Cc1ccc(NC(=O)c2ccc(=O)n(CC(=O)Nc3ccccc3)n2)cc1	i	i	i	i	i	0.08	.	.	.	.
CCCOc1ccc(-c2nc(SCc3ccccc3)[nH]c(=O)c2C#N)cc1OC	i	100*	i	i	i	0.36	29.5%*	i	-1.15	-4.5
CCC(C)Sc1ccc(-c2nc3ccccn3c2NCc2ccccc2)cc1OC (configuration not stated)	.	.	i	.	.	.	.	.	.	.
O=C(NC(NC(=S)Nc1ccc(Cl)c(Cl)c1)C(Cl)(Cl)Cl)c1ccco1 (configuration not stated)	i	100*	i	i	i	0.92	35.5%*	i	-0.878	-21.0
COCCNC(=S)N/N=C/c1c2ccccc2cc2ccccc12	i	i	i	i	i	0.64	30.0%*	i	-0.599	5.0
COC(/C(=N/O)c1ccc(Cl)cc1)c1ccccc1 (configuration not stated)	i	100*	i	i	i	-2.86	25.5%*	i	-1.28	-25.5
CCC(C)(C)NC(=O)c1ccc2c(c1)N(CC(=O)NC1CCCC1)C(=O)C(C)(C)O2	i	i	i	i	i	0.14	.	.	.	.
Cn1c(SCC(=O)Nc2ccc3c(c2)OCCO3)nnc1-c1ccco1	i	100*	i	i	i	-1.67	i	i	-1.01	-22.0
CCCCSc1ccc2nc(-c3ccc(C#N)cc3)cn2c1	i	100*	i	i	i	0.3	16.0%*	i	-1.16	-8.0
C/C(CC1CC2=C(CC1(C)C)C(C)(C)CCC2)=N\NC(N)=S (configuration not stated)	i	25*	i	i	i	-2.44	i	25.5%*	-1.03	-5.0
SMILES	Rce1 inh	TMEM16A inh	TMEM16A act	CHT allo act	CHT block	Kir21 block	TMEM16A reconf	TMEM16A Ca cntr	YFP-HEK293 quench	ClC-1 inh
O=C(Nc1ccn(-c2ccccc2)n1)c1ccc(S(=O)(=O)N2CCCCCC2)cc1	i	25*	i	i	i	-1.06	i	i	-1.23	-7.0
CCC(C)Sc1ccc([C@@H]2[C@H]3C(=O)N(CC)C(=O)[C@H]3[C@]3(C(=O)OC)CCCCN23)cc1 (some centres not stated)	.	i	i	i	i	.	27.5%*	i	-0.712	13.0
O=C(Cc1cccs1)Nc1ccc(S(=O)(=O)Nc2ncccn2)cc1	.	25*	i	i	i	.	i	i	-1.11	-6.5
CCOC(=O)c1sc(Nc2ccccc2)nc1C	i	i	i	i	i	0.95	.	.	.	.
Cc1ccccc1Nc1nnc(SCC(=O)NCC2CCCO2)s1 (configuration not stated)	.	.	i	.	.	.	.	.	.	.
CCOC(=O)C1=C(N)Oc2cc(O)ccc2C1c1cccnc1 (configuration not stated)	i	100*	i	i	i	0.07	29.5%*	i	-1.25	-10.0
COc1cccc(-c2c(C#N)c(N)nc3c2c(C)nn3-c2ccccc2)c1O	i	100*	i	i	i	-0.71	45.0%*	i	-0.904	-10.0
Fc1ccc(-c2nnc(CN3CCN(c4ncc(C(F)(F)F)cc4Cl)CC3)o2)cc1	i	100*	i	i	i	0.64	i	i	-1.12	-19.0
